# Source: PubChem (National Center for Advancing Translational Sciences (NCATS))
# BRCA1 expr up – BRCA1 expression activation | Potency, µM (series often up to 46.1 µM), without a hit: at the highest dose activation, most hits filed as activators | MCF7-BRCA1-FFLuc reporter, luminescence, 48 h; response scale: scaled: vehicle 0%, 10 µM genistein 100% | AID 624202 | hit rate 1.1% among 380,000; note: potency is the fitted concentration of half-maximal effect; nearly all actives have a fitted effect of over 80% in size
#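 Using MCF7 cells harboring a BRCA1 firefly luciferase reporter, plated 2 h before compound pinning, the screen measured luminescence after 48 h incubation. Responses were normalized to DMSO and 10 microM genistein, then fitted for concentration-effect.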
# Nrf2 ARE act – activators of Nrf2 (ARE) signaling. AREc32 ARE-luciferase reporter (MCF7-derived line), luminescence, 24 h. hit rate 0.31% among 410,000. Potency, µM (highest dose often 46.1 µM), for the others: at the highest dose activation, actives largely listed as activators; note: potency is the fitted concentration of half-maximal effect; % of control where 0% means no effect; nearly all actives have a fitted effect of over 65% in size
#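 ARE activation measured as luciferase luminescence (Steady-Glo, 30 min RT) in AREc32_Fluc cells after 24 hr compound exposure at 37 deg C, 5% CO2; cells seeded overnight at 1000/well in OPTI-MEM, 5% FBS.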
# Nrf2 block – inhibitors of Nrf2 signaling; Potency, µM (top dose mostly 46 µM), for inactives: at the top dose activity change, negative = inhibition, hits mostly inhibitors; hit rate 2.1% among 360,000; A549 ARE-Fluc reporter, luciferase luminescence, 18-24 h; note: potency is the fitted concentration of half-maximal effect; % is set by controls: 0 for no effect and ±100 for the full control effect; nearly all actives have a fitted effect of over 60% in size
#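 Quantitative HTS in A549 cells stably bearing an antioxidant response element-firefly luciferase construct. Inhibition of Nrf2-driven transcription was scored by luminescence after 18-24 h of compound exposure at 37 °C.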
# IL-2 act – activates IL-2 in a cell-based reporter assay; activation, % (series mostly up to about 46 µM); hit rate 0.065% among 360,000; IL-2 activation reporter assay, cell-based qHTS; stimulated with anti-CD3/CD4/CD28 beads; in transgenic mouse T cells; AID 652025; in the data active = activation above about 50%; inconclusive = mostly about 30% to 49%; note: 0% is about no effect
#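 Readout: EGFP and DsRed signals by fluorescent plate cytometry. Unstimulated transgenic mouse T cells received compound 60 min before antibody-bead stimulation, then incubated 18 h at 37 degrees C.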
# A549 tox – A549 cytotoxicity, counter-screen for Nrf2 inhibitors | A549 ARE-Fluc cells, CellTiter-Fluor viability, 18-24 h | Potency, µM (titrated, usually from 46 µM), for inactives: top-dose activity change, negative = cytotoxicity, actives largely listed as inhibitors | hit rate 0.16% among 390,000; note: potency is the fitted concentration of half-maximal effect; % is set by controls: 0 for no effect and ±100 for the full control effect
#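 A549 ARE_Fluc cells in 5% FBS OPTI-MEM were exposed to compounds in concentration-response for 18-24 h at 37 deg C. Viability was read by CellTiter-Fluor fluorescence (Ex 405/Em 525) after 30 min, before the luciferase read.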
# p53 reactivation – restores transcriptional activity of mutant p53. H1299 p53-A138V BP100-luciferase reporter, luminescence, 24 h. Potency, µM (top dose mostly 92.2 µM), for the others: at the highest dose activity change, positive = activation, most hits filed as activators. hit rate 0.063% among 320,000. AID 504706; note: potency is the fitted concentration of half-maximal effect; % of control where 0% means no effect; nearly all actives have a fitted effect of over 45% in size
#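 H1299 (p53-null), stable ts p53-A138V + BP100-Luc; 1000 cells/well, Opti-MEM/10% FBS; cpd 4 pt, 1:5; 24 h, 37 deg C, 5% CO2; detection reagent 10 min RT; luminescence.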
# * = called active by the depositor; u = inconclusive; x = not tested or not shown. The list is not random: actives were taken first. Their share in the collection is about 3.2%. Unless noted, calls come from the whole dose curve; as a rule, active = well fitted curve in the direction sought with a large enough effect; inconclusive = small, poorly fitted or top-dose-only effect, or another doubt; inactive = no such curve, though single readings can be large; an effect the other way counts as inactive or inconclusive.
SMILES,BRCA1 expr up,Nrf2 ARE act,Nrf2 block,IL-2 act,A549 tox,p53 reactivation
CC(=O)[C@@]1(O)CC[C@H]2[C@@H]3CCC4=CC(=O)CC[C@]4(C)[C@H]3[C@@H](O)C[C@@]21C,-6.1%,-0.2%,u,0.1,-1.2%,-1.5%
c1ccc2c(-c3csc(-c4ccncc4)n3)c[nH]c2c1,45.4%,u,u,2.1,9.0%,3.6%
Cc1c(Cl)cccc1NS(=O)(=O)c1ccc(-c2cnc(C3CC3)o2)cc1,-62.4%,-0.2%,x,x,-29.8%,x
Cc1cc(Nc2cccc(C(F)(F)F)c2)nc2ccc(NC(=O)c3cncc(Br)c3)cc12,x,4.2%,20.6µM*,x,-21.4%,x
COc1ccc(-n2sc3ccccc3c2=O)cc1,11.9%,26.2%,x,-3.7,x,x
Cc1ccccc1Cn1nc(C)c(NC(=O)c2cc(CC(C)C)on2)c1C,-6.8%,0.5%,u,-1.3,4.1%,3.9%
CC12CCC=CC1C(c1ccc(Br)cc1F)N(Cc1ccccc1)C2=O (stereo unspecified),x,x,-12.1%,x,4.9%,x
CN(C)c1ccc(C(=O)Nc2c(C(=O)NC(C)(C)C)oc3ccccc23)cc1,x,-0.7%,9.0%,x,2.1%,x
CC(C)Nc1ncnc2c1cnn2Cc1ccccc1Cl,5.4%,-0.2%,13µM*,0.0,2.3%,-8.2%
CC1CCN(C(=O)c2ccc(Br)c(S(=O)(=O)N3CCOCC3)c2)CC1,-24.3%,0.3%,1.2%,-1.2,-1.6%,0.6%
CCN(CC)S(=O)(=O)c1ccc2c(c1)N(CC(=O)Nc1ccc(Cl)cc1)C(=O)C1CCCN21 (stereo unspecified),x,-1.0%,u,x,1.3%,x
C=CCN(c1ccccc1OC)S(=O)(=O)c1cccc(C(=O)OCC(=O)c2c(N)n(C)c(=O)n(C)c2=O)c1,-72.4%,2.6%,20.6µM*,-2.7,0.6%,x
COC(=O)c1sc(N2C(=O)C(O)=C(C(=O)c3ccc(C)o3)C2c2cccs2)nc1C (stereo unspecified),10.0%,28.3%,20.6µM*,-5.6,u,6.7%
CCN(c1ccccc1)c1nc(N)nc(C#N)n1,-16.6%,x,u,x,-0.5%,x
COc1ccc(-c2nc(C#N)c(NCc3ccco3)o2)cc1,8.91µM*,15.3%,u,-4.8,3.3%,1.4%
C[C@]12C=CC(=O)C=C1CCC1C3CC[C@](O)(C(=O)CO)[C@@]3(C)CC3OC312 (stereo partly specified),-8.2%,-0.4%,-17.6%,-0.6,-1.0%,-2.5%
N#C/C(=C\c1ccc[nH]1)C(=O)Nc1ccccc1F,-1.6%,11.2µM*,u,-2.0,-8.6%,u
CCC(C)NC(=O)c1ccc(-n2c(-c3ccccc3)cc3c2CCCC3)cc1 (stereo unspecified),x,u,18.4µM*,x,-2.0%,x
COc1ccc(OCC(=O)N2CCN(S(=O)(=O)c3ccc(Cl)s3)CC2)cc1,-6.6%,0.3%,-6.1%,0.0,28.0%,2.5%
C/C(=N/NC(=O)c1ccccn1)c1ccc(O)cc1,u,0.2%,u,-0.7,14.5%,11.1%
Cc1cccc(NC(=O)Nc2ccc3c(c2)CCC3)c1,4.47µM*,3.2%,u,-1.0,-3.8%,u
COc1cc(/C=C(\C#N)c2nc3ccc(C)cc3[nH]2)cc([N+](=O)[O-])c1O,7.08µM*,7.5%,u,0.2,20.6µM*,7.3%
CN(NS(=O)(=O)c1ccc(Br)cc1)c1nc(C(F)(F)F)nc2ccccc12,-24.1%,1.6%,20.6µM*,0.1,u,-4.1%
Clc1cccc(CSc2ncnc3c2ncn3C2CCCCO2)c1 (stereo unspecified),5.62µM*,3.4%,u,0.3,-2.4%,x
Cn1c(C(=O)NCCC2=CCCCC2)cc2c(=O)n3ccccc3nc21,11.2µM*,-0.2%,6.8%,1.9,13.6%,17.5%
SMILES,BRCA1 expr up,Nrf2 ARE act,Nrf2 block,IL-2 act,A549 tox,p53 reactivation
CCCN1C(=O)/C(=C/c2ccc(N3CCCC3)c(C)c2)NC1=S,-34.6%,4.4%,20.6µM*,23.9,-15.7%,5.3%
Cc1cccc(/C=C(\C#N)C(=O)Nc2ccccn2)c1,22.4%,3.7%,2.0%,-1.7,-0.2%,3.9%
CN(C)CCCNc1nc(-c2ccccc2)nc2ccccc12,-29.3%,21.7%,-5.6%,-1.2,-6.1%,-3.9%
CC(=O)c1cn(CC(=O)Nc2ccccc2C)c2ccccc12,-27.8%,-0.4%,9.2µM*,-0.4,-5.5%,2.9%
COc1cccc(N=Nc2ccc3cccnc3c2O)c1,-58.1%,-1.3%,-23.6%,-2.5,-19.0%,35.5µM*
Cc1nnc(SCc2ccccc2)c2cc3sccc3n12,x,15.3%,6.9%,x,15.3%,x
CCCCNc1c(-c2ccc(OC)c(Sc3ccc(OC)cc3)c2)nc2ccccn12,-71.4%,-2.5%,18.4µM*,-0.7,u,-15.7%
Cc1ccccc1S(=O)(=O)Nc1nc2ccccc2nc1N1CCc2ccccc2C1,-36.5%,5.0%,-21.8%,2.2,-7.5%,28.2µM*
Cc1ccc(-c2nc(C=Nc3ccc(O)cc3)c(O)o2)cc1,-20.1%,6.31µM*,15.9%,76.5*,u,9.3%
Cc1ccccc1C(=O)Nc1ccc2nc(Nc3cccc(C(F)(F)F)c3)cc(C)c2c1,-17.9%,0.2%,18.4µM*,x,u,x
Cc1ccc(CN(C(=O)COc2c(C)cccc2C)C2CCS(=O)(=O)C2)o1 (stereo unspecified),x,4.2%,8.7%,x,5.7%,x
O=C(Nc1ccc(Br)cc1)c1cnccn1,8.91µM*,0.7%,u,2.9,1.1%,u
Brc1ccc(-c2csc(-c3c[nH]c4ccccc34)n2)cc1,24.1%,12.7%,x,-1.3,-7.6%,44.7µM*
CC1CCc2c(sc(NC(=O)C3=COCCO3)c2C(N)=O)C1 (stereo unspecified),7.08µM*,4.7%,u,0.9,-0.8%,u
Cc1cc2cc(CNC(=O)Nc3ccccc3)ccc2[nH]1,11.2µM*,4.5%,11.1%,0.3,-1.4%,14.8%
COc1ccc(CN(C(=O)CSc2nnc(-c3c[nH]c4ccccc34)o2)c2ccc(F)cc2)cc1OC,-77.7%,0.2%,11.6µM*,-3.3,u,u
CCc1ccc(NS(=O)(=O)c2[nH]ncc2C(=O)OC)cc1,14.8%,-0.9%,-4.3%,x,0.2%,x
Cc1ccccc1N(CC(=O)NC1CCCC1)C(=O)c1oc(C(C)(C)C)cc1C,-40.3%,-0.2%,u,-2.4,-9.8%,8.6%
O=C(NCc1ccccn1)c1cccc(S(=O)(=O)Nc2ccc(SC(F)F)cc2)c1,-15.6%,0.2%,-28.0%,-1.8,-4.5%,6.0%
C(=Nc1cnc2ccccc2c1)c1ccncc1,34.7%,x,x,x,x,x
CC(C)c1ccc2[nH]c(O)c(N=NC(=O)c3cccc(S(=O)(=O)N4CCCCC4)c3)c2c1,-32.1%,-0.2%,18.4µM*,2.5,u,-0.3%
